For assay [1], the system named is PRMT1 (protein arginine N-methyltransferase 1). As to the kind of experiment: PRMT1 binders on small-molecule microarrays, primary screen, biochemical, small-molecule microarray, 635 nm fluorescence (AID 1088).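 Also: binding of Prmt1 protein to compounds spotted on small-molecule microarray slides.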 To be noted: small-molecule microarray binding, higher = more signal.
Assay [2] in a line: yeast growth modulation, basal conditions, primary screen, YJM789 clinical isolate, OD600, 24 h (AID 1089).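 Also: growth of clinical yeast isolate S. cerevisiae YJM 789 seeded 1000 cells per well; test concentration not given here.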 Conditions: S. cerevisiae YJM789 growth, higher = more signal, called active from +8 up or from −8 down.
Assay [3] in a line: fission yeast growth modulation, primary screen, strain 972, OD600, 24 h, no modulator (AID 1090).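 Also: basal condition with compound alone and no growth modifier present; test concentration not given here.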 Conditions: S. pombe 972 growth, higher = more signal, called active from +8 up or from −8 down.
A short description of assay [4]: S. cerevisiae growth modulation with rapamycin, primary screen, strain BY4716, OD600, 96 h (AID 1091). Also: test concentration not given here. Conditions: higher = more signal, called active from +8 up or from −8 down.
The target in assay [5] is Torsin-1A-interacting protein 2 (Homo sapiens) (UniProt Q8NFQ8). As to the kind of experiment: LULL1 binders on small-molecule microarray, primary screen, cell lysate, human LULL1 lysate, 635/667 nm fluorescence (AID 1092).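 Also: probe is lysate of COS7 cells overexpressing human LULL1; score merges per-feature 667 nm fluorescence with signal-to-noise.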 Conditions: hLULL1 lysate binding, 635 nm fluorescence, higher = more signal.
Assay [6] can be described thus: E. coli growth modulation, two-sided OD650, primary screen, E. coli filamentation project, strain DRC41, 24 h (AID 1093).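 Also: MC1000 strain lacking acrAB efflux and sulA so SOS filamentation is blocked; test concentration not given here.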 To be noted: OD650, 24 h, higher = more signal, called active from +8 up or from −8 down.
Assay [7] in a line: small-molecule microarray binders of probe aLefty2, primary screen, biochemical, biotinylated probe, 635/667 nm fluorescence (AID 1094).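 Also: score merges spot fluorescence near 667 nm with spot signal-to-noise ratio.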 To be noted: higher = more signal.
In assay [8] the test system is Noggin (protein binding on small-molecule microarray). As to the kind of experiment: Noggin binders on small-molecule microarray, primary screen, biochemical, 635/667 nm fluorescence (AID 1095).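 Also: score merges 667 nm feature fluorescence with signal to noise over triplicate slides.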 Conditions: 635 nm fluorescence, higher = more signal.
For assay [9], the target named is Neurogenic locus notch homolog protein 3 (Homo sapiens) (UniProt Q9UM47). As to the kind of experiment: NOTCH3 binders on small-molecule microarray, primary screen, biochemical, 635/667 nm fluorescence (AID 1096). To be noted: NOTCH3 binding, 635 nm fluorescence, higher = more signal.
Assay [10] is described as follows: small-molecule microarray binders of probe aEGFR, primary screen, biochemical, biotinylated probe, 635/667 nm fluorescence (AID 1097).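 Also: probe is a biotinylated anti-EGFR antibody binding compounds printed on slides; score combines fluorescence near 667 nm and signal to noise of each spot.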 To be noted: higher = more signal.
For assay [11], the system named is Plasmodium falciparum Sir2 (PF13_0152, Sir2A). As to the kind of experiment: pfSir2 binders on small-molecule microarrays, primary screen, biochemical, small-molecule microarray, 635 nm fluorescence (AID 1098).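 Also: score merges spot fluorescence intensity with its signal-to-noise ratio.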 Conditions: small-molecule microarray binding, fluorescence 635 nm; higher = more signal.
A short description of assay [12]: small-molecule microarray binders of probe aDKK1, primary screen, biochemical, biotinylated probe, 635/667 nm fluorescence (AID 1099).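 Also: score merges 667nm spot fluorescence with signal to noise across triplicate slides; reference of the scale not given here.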 To be noted: higher = more signal.
Assay [13] in a line: small-molecule microarray binders of probe aCHRDL2, primary screen, biochemical, biotinylated probe, 635/667 nm fluorescence (AID 1100). Conditions: higher = more signal.
The nature of assay [14]: splicing luciferase reporter signal modulators, primary screen, spliceosome inhibition project, cell-based, HEK293, splice +/- reporter (AID 1101).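 Also: HEK293 cells carrying a splicing-competent luciferase reporter gene; test concentration not given here.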 Conditions: luminescence, 24 h, higher = more signal, called active from +8 up or from −8 down. For orientation: A reporter such as luciferase makes a cellular process visible.
The target of assay [15] is Fibroblast growth factor 10 (Homo sapiens) (UniProt O15520). As to the kind of experiment: FGF10 binders on small-molecule microarrays, primary screen, biochemical, small-molecule microarray, 635 nm fluorescence (AID 1102). Conditions: FGF10 binding, fluorescence 635 nm, higher = more signal.
The subject of assay [16] is glycogen synthase kinase-3 (GSK3A per assay name; protocol says GSK3B). The experiment in a line: GSK3 binders on small-molecule microarrays, primary screen, biochemical, small-molecule microarray, 635 nm fluorescence, GSK3A (AID 1103). Also: the record names both GSK3A and GSK3B. To be noted: small-molecule microarray binding, fluorescence 635 nm; higher = more signal.
In assay [17] the target is Epidermal growth factor receptor (Homo sapiens) (UniProt P00533). The experiment in a line: EGFR binders on small-molecule microarrays, primary screen, biochemical, small-molecule microarray, 635 nm fluorescence (AID 1104).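 Also: score merges 667 nm emission intensity with spot signal to noise over triplicate slides.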 Conditions: EGFR binding, higher = more signal.
Assay [18] has as its target Follistatin-related protein 3 (Homo sapiens) (UniProt O95633). The experiment in a line: FSTL3 binders on small-molecule microarrays, primary screen, biochemical, small-molecule microarray, 635 nm fluorescence (AID 1105).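 Also: score merges emission near 667 nm and signal to noise per printed spot across three slides.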 Conditions: FSTL3 binding, higher = more signal.
In assay [19] the target is Dickkopf-related protein 1 (Homo sapiens) (UniProt O94907). The experiment in a line: DKK1 binders on small-molecule microarrays, primary screen, biochemical, small-molecule microarray, 635 nm fluorescence scan (AID 1106).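 Also: score merges emission near 667 nm with signal to noise over three replicate slides.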 Conditions: DKK1 binding, higher = more signal.
The test system of assay [20] is Inhibin beta A chain (activin A). As to the kind of experiment: INHBA (activin A) binders on microarrays, primary screen, biochemical, small-molecule microarray, 635 nm fluorescence scan (AID 1107).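 Also: mouse activin A protein probed at 4.33 µg/mL on printed slides; score merges bound-protein fluorescence near 667 nm with spot signal-to-noise.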 To be noted: small-molecule microarray binding, higher = more signal.

The source made the active and inactive calls.

Chain of Fibroblast growth factor 10 (Homo sapiens) (O15520 whole entry, looked up): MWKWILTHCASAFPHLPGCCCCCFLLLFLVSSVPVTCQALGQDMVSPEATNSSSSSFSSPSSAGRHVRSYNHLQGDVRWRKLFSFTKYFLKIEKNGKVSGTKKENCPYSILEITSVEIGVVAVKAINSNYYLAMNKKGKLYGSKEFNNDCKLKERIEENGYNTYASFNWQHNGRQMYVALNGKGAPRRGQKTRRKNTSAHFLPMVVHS
Chain of Dickkopf-related protein 1 (Homo sapiens) (O94907 whole entry, looked up): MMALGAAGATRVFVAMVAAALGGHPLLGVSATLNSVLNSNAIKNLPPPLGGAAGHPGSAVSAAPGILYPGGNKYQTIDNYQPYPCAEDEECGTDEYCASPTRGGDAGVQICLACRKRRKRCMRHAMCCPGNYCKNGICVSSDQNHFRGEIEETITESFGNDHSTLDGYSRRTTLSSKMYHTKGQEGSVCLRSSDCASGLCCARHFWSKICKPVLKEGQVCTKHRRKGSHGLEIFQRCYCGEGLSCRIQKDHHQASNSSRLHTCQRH
Chain of Torsin-1A-interacting protein 2 (Homo sapiens) (Q8NFQ8 whole entry, looked up): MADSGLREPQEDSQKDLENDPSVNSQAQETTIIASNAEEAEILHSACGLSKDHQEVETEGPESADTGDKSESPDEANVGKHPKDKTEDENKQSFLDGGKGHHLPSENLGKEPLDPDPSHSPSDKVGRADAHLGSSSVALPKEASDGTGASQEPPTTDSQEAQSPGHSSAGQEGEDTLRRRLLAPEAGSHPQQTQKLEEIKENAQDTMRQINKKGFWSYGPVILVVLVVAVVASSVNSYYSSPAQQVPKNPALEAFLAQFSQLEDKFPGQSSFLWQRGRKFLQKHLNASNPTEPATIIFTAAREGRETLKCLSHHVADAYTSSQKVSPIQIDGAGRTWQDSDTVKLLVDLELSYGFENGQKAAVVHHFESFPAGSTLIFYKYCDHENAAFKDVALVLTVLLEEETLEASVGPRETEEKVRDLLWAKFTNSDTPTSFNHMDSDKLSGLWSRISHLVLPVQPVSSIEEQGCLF
Chain of Follistatin-related protein 3 (Homo sapiens) (O95633 whole entry, looked up): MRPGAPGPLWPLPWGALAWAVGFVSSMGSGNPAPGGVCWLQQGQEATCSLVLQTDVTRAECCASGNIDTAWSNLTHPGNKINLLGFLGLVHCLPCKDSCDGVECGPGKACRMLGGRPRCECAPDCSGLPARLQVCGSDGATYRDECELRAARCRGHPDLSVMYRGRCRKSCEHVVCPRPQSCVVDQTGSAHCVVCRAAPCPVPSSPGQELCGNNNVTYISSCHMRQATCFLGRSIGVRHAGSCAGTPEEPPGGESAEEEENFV
Chain of Epidermal growth factor receptor (Homo sapiens) (P00533 whole entry, looked up): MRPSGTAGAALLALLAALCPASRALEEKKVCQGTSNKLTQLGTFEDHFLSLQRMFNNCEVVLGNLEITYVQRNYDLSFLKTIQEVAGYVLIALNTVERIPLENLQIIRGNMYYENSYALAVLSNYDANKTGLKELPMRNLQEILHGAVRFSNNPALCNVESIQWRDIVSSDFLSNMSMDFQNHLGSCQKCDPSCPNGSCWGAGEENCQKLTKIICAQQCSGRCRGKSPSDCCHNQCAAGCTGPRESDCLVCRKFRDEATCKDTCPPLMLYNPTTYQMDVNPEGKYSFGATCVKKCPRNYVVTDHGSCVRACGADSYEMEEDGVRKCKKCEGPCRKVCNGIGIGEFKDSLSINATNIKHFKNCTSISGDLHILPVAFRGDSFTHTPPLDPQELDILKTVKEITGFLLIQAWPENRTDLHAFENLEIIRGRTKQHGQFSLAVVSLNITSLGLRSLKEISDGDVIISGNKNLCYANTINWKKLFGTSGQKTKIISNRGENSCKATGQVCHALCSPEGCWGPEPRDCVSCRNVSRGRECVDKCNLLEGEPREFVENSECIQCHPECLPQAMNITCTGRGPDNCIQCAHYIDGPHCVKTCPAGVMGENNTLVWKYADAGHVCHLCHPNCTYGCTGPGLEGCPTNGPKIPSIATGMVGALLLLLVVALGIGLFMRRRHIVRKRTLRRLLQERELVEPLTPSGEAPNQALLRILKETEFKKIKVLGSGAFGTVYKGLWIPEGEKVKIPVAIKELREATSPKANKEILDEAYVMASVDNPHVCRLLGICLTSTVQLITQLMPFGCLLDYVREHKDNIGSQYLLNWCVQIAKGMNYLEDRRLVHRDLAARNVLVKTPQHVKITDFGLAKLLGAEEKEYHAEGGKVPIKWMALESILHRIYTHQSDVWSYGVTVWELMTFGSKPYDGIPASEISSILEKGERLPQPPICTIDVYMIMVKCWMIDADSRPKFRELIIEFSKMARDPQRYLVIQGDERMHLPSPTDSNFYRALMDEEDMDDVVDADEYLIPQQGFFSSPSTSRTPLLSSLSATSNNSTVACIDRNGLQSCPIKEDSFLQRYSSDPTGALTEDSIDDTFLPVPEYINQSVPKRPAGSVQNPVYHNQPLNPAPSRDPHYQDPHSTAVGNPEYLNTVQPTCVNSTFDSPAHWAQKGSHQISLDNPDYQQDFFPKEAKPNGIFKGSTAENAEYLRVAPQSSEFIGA
Chain of Neurogenic locus notch homolog protein 3 (Homo sapiens) (Q9UM47 whole entry, looked up): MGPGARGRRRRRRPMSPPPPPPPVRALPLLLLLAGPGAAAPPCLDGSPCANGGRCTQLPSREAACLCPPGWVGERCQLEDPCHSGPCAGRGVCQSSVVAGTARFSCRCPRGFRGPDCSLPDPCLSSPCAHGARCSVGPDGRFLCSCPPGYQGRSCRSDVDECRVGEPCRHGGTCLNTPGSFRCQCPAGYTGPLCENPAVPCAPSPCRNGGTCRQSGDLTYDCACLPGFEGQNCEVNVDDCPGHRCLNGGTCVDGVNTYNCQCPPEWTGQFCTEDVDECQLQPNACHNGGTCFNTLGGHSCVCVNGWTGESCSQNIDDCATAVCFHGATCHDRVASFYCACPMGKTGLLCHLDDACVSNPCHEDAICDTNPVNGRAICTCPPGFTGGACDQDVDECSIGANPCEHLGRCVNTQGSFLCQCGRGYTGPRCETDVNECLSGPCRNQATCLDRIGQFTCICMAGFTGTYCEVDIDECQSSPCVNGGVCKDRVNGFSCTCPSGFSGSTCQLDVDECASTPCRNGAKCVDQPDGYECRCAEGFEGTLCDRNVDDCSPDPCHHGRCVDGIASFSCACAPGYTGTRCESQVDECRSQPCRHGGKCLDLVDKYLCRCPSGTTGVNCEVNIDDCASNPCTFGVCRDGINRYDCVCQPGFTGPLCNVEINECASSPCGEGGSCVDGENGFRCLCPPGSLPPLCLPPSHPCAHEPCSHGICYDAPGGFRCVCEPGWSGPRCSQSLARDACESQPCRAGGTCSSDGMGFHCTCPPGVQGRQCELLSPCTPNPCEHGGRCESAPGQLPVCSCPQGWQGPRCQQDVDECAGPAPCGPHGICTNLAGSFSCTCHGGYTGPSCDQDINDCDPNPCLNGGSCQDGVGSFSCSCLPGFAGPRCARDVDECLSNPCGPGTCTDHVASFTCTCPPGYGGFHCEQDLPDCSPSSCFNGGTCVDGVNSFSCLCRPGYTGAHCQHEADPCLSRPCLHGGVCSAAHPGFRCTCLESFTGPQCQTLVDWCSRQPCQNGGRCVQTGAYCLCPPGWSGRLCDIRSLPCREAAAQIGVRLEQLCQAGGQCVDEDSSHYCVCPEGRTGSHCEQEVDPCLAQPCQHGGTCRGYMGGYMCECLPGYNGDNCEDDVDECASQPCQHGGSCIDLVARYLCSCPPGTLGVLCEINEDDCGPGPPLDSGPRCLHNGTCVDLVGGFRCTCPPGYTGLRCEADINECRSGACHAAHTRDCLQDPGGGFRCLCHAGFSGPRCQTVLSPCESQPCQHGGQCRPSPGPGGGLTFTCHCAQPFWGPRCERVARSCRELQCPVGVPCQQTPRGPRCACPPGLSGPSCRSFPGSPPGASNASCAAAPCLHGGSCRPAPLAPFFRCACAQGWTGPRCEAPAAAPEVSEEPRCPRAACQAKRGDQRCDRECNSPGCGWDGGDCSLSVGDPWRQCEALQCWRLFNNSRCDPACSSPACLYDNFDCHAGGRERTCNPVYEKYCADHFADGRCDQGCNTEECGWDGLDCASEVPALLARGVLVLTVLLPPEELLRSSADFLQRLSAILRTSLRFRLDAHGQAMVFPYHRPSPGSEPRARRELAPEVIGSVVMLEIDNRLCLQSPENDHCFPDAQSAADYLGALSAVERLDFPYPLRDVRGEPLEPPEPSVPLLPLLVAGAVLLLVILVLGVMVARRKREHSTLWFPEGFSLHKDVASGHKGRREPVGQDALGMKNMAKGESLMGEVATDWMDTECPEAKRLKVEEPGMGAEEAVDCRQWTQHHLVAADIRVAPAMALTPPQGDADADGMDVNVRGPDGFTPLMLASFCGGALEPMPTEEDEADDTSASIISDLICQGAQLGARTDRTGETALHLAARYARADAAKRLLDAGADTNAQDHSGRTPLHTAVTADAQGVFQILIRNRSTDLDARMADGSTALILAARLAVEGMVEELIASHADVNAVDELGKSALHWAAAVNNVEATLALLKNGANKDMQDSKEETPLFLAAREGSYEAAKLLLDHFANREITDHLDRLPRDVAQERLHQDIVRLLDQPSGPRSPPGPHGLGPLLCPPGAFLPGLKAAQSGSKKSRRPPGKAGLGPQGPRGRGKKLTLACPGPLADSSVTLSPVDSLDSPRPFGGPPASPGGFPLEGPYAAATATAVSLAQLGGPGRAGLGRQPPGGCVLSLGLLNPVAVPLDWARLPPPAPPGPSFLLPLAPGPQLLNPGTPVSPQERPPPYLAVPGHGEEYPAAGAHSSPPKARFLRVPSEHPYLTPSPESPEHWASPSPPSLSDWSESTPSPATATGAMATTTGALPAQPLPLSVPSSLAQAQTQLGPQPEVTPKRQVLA

For `CC(C)=CCCC(C)=CCON=C1C[C@@H](O)[C@@H](O)[C@@H]2[C@@H]3C(=O)N(c4ccc(F)cc4F)C(=O)[C@@H]3CC[C@@H]12`, the composite z-score is 1.11 in assay [1]; -0.0426 in assay [5]; 0.0054 in [7]; 0.888 in assay [8]; 0.678 in assay [9]; -0.0381 in assay [10]. Besides, the composite z-score was 0.476 in assay [11]; -0.324 in [12]; -0.497 in assay [13]; 0.601 in assay [15]; -0.0599 in assay [16]; 0.628 in [17]. The composite z-score in assay [18] stood at 0.806; in assay [19] it was 0.926; in [20], 1.04. The z-score in [2] was 0.918 (inactive); in assay [3] it was -2.43 (inactive); in assay [4], -0.496 (inactive); in assay [6], 1.34 (inactive); in [14], -0.118 (inactive).
Consider `Cc1ccc(S(=O)(=O)N[C@H]2COC(=O)CC=C[C@@H](C)COC(=O)CC=C[C@@H]2C)cc1`, for which the composite z-score in assay [1] was 0.683; in assay [5], -0.953; in [7], 0.296; in assay [8] it was 1.8; in [9], -0.207; in assay [10], -0.281. In addition, the composite z-score in assay [11] is 0.549; in assay [12] it was -0.789; in assay [13], -1.26; in [15], 0.813; in assay [16], 0.448; in assay [17], 0.823. Moreover, the values for the composite z-score in [18], in assay [19] and in [20] were 1.4, 2.04 and 1.36, respectively. In addition, the z-score in assay [2] is 0.611 (inactive); in assay [3], 0.174 (inactive); in [4], 0.247 (inactive); in assay [6], 0.682 (inactive); in assay [14], 0.597 (inactive).
Take `CCN1C(=O)[C@H]2[C@H]3[C@H](O)[C@H](O)CC(=O)[C@@H]3CC[C@H]2C1=O`: the composite z-score in assay [1] was 0.705; in [5], 1.36; in assay [7], -0.145; in assay [8] it was 0.441; in assay [9] it was 0.717; in [10], -0.0115. The composite z-score in [11] is 0.677; in [12], -0.22; in assay [13], -0.478; in assay [15], 0.492; in assay [16], 0.692; in assay [17], 0.555. The values for the composite z-score in assay [18], in [19] and in assay [20] were 0.688, 0.396 and -0.167, respectively. The z-score in assay [2] was 0.0074 (inactive); in [3] it was -0.268 (inactive); in assay [4], -0.139 (inactive); in assay [6], 0.439 (inactive); in assay [14], -0.0387 (inactive).
On to `COC(=O)CC=C[C@@H](C)[C@@H](C=NO[C@H](C)c1cn([C@H](CO)Cc2ccccc2)nn1)OC`, for which the composite z-score was 1.14 in [1]; 0.169 in [5]; -0.12 in assay [7]; 1.37 in [8]; 0.614 in assay [9]; 0.0556 in assay [10]. Besides, the composite z-score was 0.611 in assay [11]; -0.233 in [12]; -0.736 in assay [13]; 0.877 in assay [15]; 0.483 in assay [16]; 0.952 in assay [17]. The values for the composite z-score in assay [18], in assay [19] and in [20] were 0.515, 1.06 and -0.34, respectively. Besides, the z-score in assay [2] was -0.14 (inactive); in assay [3], -0.617 (inactive); in assay [4] it was -0.0624 (inactive); in assay [6], 0.0673 (inactive); in assay [14], 0.934 (inactive).
For `CCOC(=O)[C@H](CC(C)C)NC(=O)CCC1CC(OC(=O)NCCc2ccc(F)cc2)CC2(CCCC(COC(=O)NCCC(C)C)O2)O1` (stereo not given in full), the composite z-score in assay [1] is 0.201; in assay [5], 1.51; in [7], -0.107; in [8], 0.456; in assay [9], -0.496; in [10], -0.0778. For the same molecule, the composite z-score in assay [11] is 0.264; in [12] it was -0.149; in assay [13], -0.424; in assay [15], 0.18; in [16], -0.0508; in assay [17], 0.0889. In addition, the composite z-score in assay [18] was determined as 0.27; in assay [19], 0.324; in assay [20] it was 0.175. For the same molecule, the z-score in [2] is 0.0312 (inactive); in assay [3], 1.12 (inactive); in [4] it was 1.08 (inactive); in assay [6], -0.917 (inactive); in assay [14] it was -0.695 (inactive).

The values are drawn from PubChem BioAssay.
